# Sampled rows, rich in hits. Any-hit rate of the full collection: about 6.3%.
# MPTP inh – permeability transition pore inhibition; isolated mouse mitochondria, Ca2+ swelling absorbance, 30 min; inhibition, % at 10 µM; 360,000 compounds, 1.4% hits; AID 602449;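 active means inhibition of 50% or more, scaled per plate between neutral and stimulator controls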;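 further: 0% = DMSO wells given calcium and 100% = 1 mM EGTA wells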
# Mdm2 MdmX PPI – inhibitors of human Mdm2/MdmX interaction; O15151+Q00987; SaOS-2 split-luciferase Mdm2/MdmX complementation, luminescence; inhibition, % at 8 µM; 330,000 compounds, 3% hits; AID 485346;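 active means inhibition of at least 50% at 8 µM in the primary screen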
# TIM10 inh – TIM10 yeast growth inhibition | S. cerevisiae TIM10 strain growth, BacTiter-Glo luminescence, 24 h | inhibition, % at 10 µM | 330,000 compounds, 1.4% hits | AID 463195;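 active means inhibition of 40% or more at the single tested concentration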;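 further: wild-type TIM10 isogenic control strain grown at permissive 25 °C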
# tim23-1 inh – tim23-1 yeast growth inhibition; S. cerevisiae tim23-1 growth, BacTiter-Glo luminescence, 24 h; inhibition, % at 20 µM; 330,000 compounds, 1.3% hits; AID 463212;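 active means growth inhibition of the mutant yeast at or above 50%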;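 further: temperature-sensitive mutant grown at 25 °C; plate controls were DMSO-treated mutant yeast for no effect and medium wells lacking yeast for full effect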
# tim10-1 inh – tim10-1 yeast growth inhibition; S. cerevisiae tim10-1 ts strain growth, BacTiter-Glo, 24 h; inhibition, % at 20 µM; 330,000 compounds, 2.2% hits; AID 463190;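 active means inhibition of at least 40%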;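 further: mutant grown at 25 °C; 0% = DMSO wells with yeast and 100% = wells holding no yeast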
# tim10 confirm – TIM10 yeast growth inhibition, confirmed; AID 463215; shares compounds with TIM10 inh; S. cerevisiae tim10 strain growth, BacTiter-Glo luminescence, 24 h; inhibition, % at 10 µM; 4,600 compounds, 63% hits;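 active means inhibition of yeast growth at or above a set limit in either of two replicates at 10 µM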;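 further: this counterscreen used the strain with wild-type TIM10; 0% = yeast with DMSO and 100% = medium wells lacking yeast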
# tim23-1 confirm – tim23-1 yeast growth inhibition, confirmed | S. cerevisiae tim23-1 growth, BacTiter-Glo luminescence, 24 h | 4,400 compounds, 83% hits | inhibition, % at 20 µM | shares compounds with tim23-1 inh | AID 463218;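 active means inhibition above about 39% in either of two replicate wells at 20 µM, limit read from the data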;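 further: temperature-sensitive tim23-1 mutant grown at 25 °C; 0% = DMSO wells with yeast and 100% = medium wells without yeast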
# Mdm2-MdmX conf – human Mdm2/MdmX binding inhibition, confirmed. shares compounds with Mdm2 MdmX PPI. luminescent assay. inhibition, % at 8 µM. 10,000 compounds, 55% hits. AID 489028; in the data active means inhibition above about 40%
# FLuc counter – counter-screen for Mdm2/MdmX inhibitors: full-length luciferase | shares compounds with Mdm2 MdmX PPI | SaOS-2 full-length luciferase counterscreen, luminescence | inhibition, % at 8 µM | 6,200 compounds, 77% hits | AID 504607;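 active means mean inhibition at 8 µM reaching about 37%, which flags the compound as non-specific, limit read from the data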;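 further: p53-null SaOS-2 cells with luciferase driven by a doxycycline-inducible promoter; compound on cells about two nights before reading with doxycycline added after day one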
# Starred values were filed as active, the others as inactive; . = no result shown.
SMILES,MPTP inh,Mdm2 MdmX PPI,TIM10 inh,tim23-1 inh,tim10-1 inh,tim10 confirm,Mdm2-MdmX conf,others
COc1ccccc1-n1cnc2c(c1=O)c1nc3ccccc3nc1n2-c1ccc(C)cc1,3,55*,46*,34,39,21,73*,FLuc counter=65*
Cc1ccc(S(=O)(=O)/N=C/c2cc(Br)ccc2O)cc1,-1,7,13,36,10,.,.,
Cc1ccc(C(=O)Nc2ccccc2C(=O)N2CCCCC2C)cc1 (stereo unspecified),2,9,2,17,13,.,.,
O=[N+]([O-])c1cccc(-c2cc(-c3cc(Br)ccc3O)[nH]n2)c1,19,93*,47*,36,31,43*,80*,FLuc counter=59*
CCC1(c2ccccc2)ON(c2c(Br)cccc2Br)C1=O (stereo unspecified),0,93*,71*,78*,-52,56*,91*,tim23-1 confirm=-48;FLuc counter=47*
COc1ccc2nc(NC(=O)C3CCN(S(=O)(=O)c4cccc5nsnc45)CC3)sc2c1,-1,65*,40*,18,19,-24,66*,FLuc counter=39*
CC(C)NC(=O)N1Cc2cc(C(=O)NC3CCCC3)nc(-c3cccc(-c4cccnc4)c3)c2[C@@H]1CCO,-1,.,.,.,.,.,.,
Cc1ccc(S(=O)(=O)N2CCC[C@H]2C(=O)NC2=NCCS2)cc1,-1,.,.,.,.,.,.,
CCOc1nc(-c2ccc(Cl)cc2Cl)ccc1C#N,2,0,-22,9,-10,.,.,
O=C(O)c1ccccc1NC(c1ccccc1)c1ccc2cccnc2c1O (stereo unspecified),-2,.,.,.,.,.,.,
COc1cccc(C(O)c2nc(-c3ccc(OC)nc3)cs2)c1 (stereo unspecified),0,.,.,.,.,.,.,
N#Cc1ccc(-c2nc3ccccc3c(=O)n2O)cc1,0,-2,2,40,17,.,.,
CCN(CC)CCN(C(=O)c1cc2c(ccc3ccccc32)oc1=O)c1nc2cc3c(cc2s1)OCCO3,2,100*,50*,31,20,31,33,
CCn1c(Cl)c(C=O)s/c1=N\S(=O)(=O)c1ccccc1,0,100*,43*,27,34,1,98*,FLuc counter=51*
COc1cccc(-c2sc3ccccc3c2-c2ccc(OCCN(C)C)cc2)c1,0,100*,50*,-1,-8,52*,25,
Cc1ccc(S(=O)(=O)CCc2nnc(NC(=O)c3cnccn3)s2)cc1,-2,1,4,22,25,.,.,
Cc1c(C2(O)CCCCC2)[nH]c2ccc(C(F)(F)F)cc12,14,66*,59*,82*,39,67*,31,tim23-1 confirm=65*;FLuc counter=62*
CCN(CC)c1ccc(/C=N/NC(=S)NCc2ccccc2)c(O)c1,23,60*,41*,28,23,-32,44*,FLuc counter=44*
O=C(CC[C@H]1O[C@@H](n2ccc(=O)[nH]c2=O)[C@H](O)[C@@H]1O)NCc1ccccc1,-1,.,.,.,.,.,.,
Oc1ccc(/C=C/c2ccc3ccccc3n2)cc1,2,-27,44*,75*,16,47*,.,tim23-1 confirm=55*
N/C(=N\OC(=O)c1ccc2c(c1)OCO2)c1ccc(Cl)cc1,-1,82*,48*,47,33,46*,17,
CN(C(=O)c1cccc(NC(=O)Cc2ccc(NC(=O)C3CCN(C(=O)c4ccccc4)CC3)cc2)c1)C1CCCCC1,-1,.,.,.,.,.,.,
COC(=O)c1sc2ccccc2c1NC(=O)c1ccc(S(=O)(=O)N2CCCC(C)C2)cc1 (stereo unspecified),4,28,-5,-7,2,.,.,
Nc1c(Cl)cc(-c2csc(N3CCCC3c3nc4cc(Cl)c(Cl)cc4n3CCCO)n2)cc1Cl (stereo unspecified),0,33,8,14,1,.,.,
COc1cccc(/C=N/NC(=O)C(=O)Nc2ccccc2OC(F)(F)C(F)F)c1O,2,62*,45*,54*,-2,56*,75*,tim23-1 confirm=61*;FLuc counter=22

# High-throughput results deposited in PubChem by Sanford-Burnham Center for Chemical Genomics.
